Source: PubChem (National Center for Advancing Translational Sciences (NCATS))
KinaseGlo FLuc = Kinase-Glo luciferase inhibition (counter-screen); AID 1379; Potency, µM (highest dose often 38.3 µM), without a hit: at the top dose activity change, negative = inhibition, actives largely listed as inhibitors; Kinase-Glo luciferase, ATP luminescence, 8 min; 200,000 compounds, 0.28% hits; Q27757; also: nearly all actives have a fitted effect of over 60% in size
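Luminescence was the read-out, taken after 8-minute incubation at ambient temperature. Luciferase turned over luciferin with 10 uM ATP in imidazole pH 7.2 buffer containing KCl, MgCl2, Tween 20 and BSA.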
Gal4-VP16 FLuc = inhibits Gal4-VP16 luciferase reporter, ROR gamma counter-screen; 310,000 compounds, 3.5% hits; AID 2546; Drosophila S2 Gal4-VP16 UAS-luciferase, luminescence, 20 h; Potency, µM (highest dose often 53.6 µM), for inactives: at the top dose activity, negative = inhibition, usual class: inhibitors;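 also: Gal4-VP16 expression switched on by copper sulfate through the metallothionein promoter; nearly all actives have a fitted effect of over 50% in size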
RORg inh = blocks mouse ROR gamma transcriptional activity | P51450 | Drosophila S2 Gal4-RORgamma UAS-luciferase reporter, 20 h | Potency, µM (highest dose often 53.6 µM), for the others: at the top dose activity change, negative = inhibition, most hits filed as inhibitors | 310,000 compounds, 5.4% hits; also: nearly all actives have a fitted effect of over 60% in size
Target sequence (P51450 whole entry, looked up, the tested form may be a part): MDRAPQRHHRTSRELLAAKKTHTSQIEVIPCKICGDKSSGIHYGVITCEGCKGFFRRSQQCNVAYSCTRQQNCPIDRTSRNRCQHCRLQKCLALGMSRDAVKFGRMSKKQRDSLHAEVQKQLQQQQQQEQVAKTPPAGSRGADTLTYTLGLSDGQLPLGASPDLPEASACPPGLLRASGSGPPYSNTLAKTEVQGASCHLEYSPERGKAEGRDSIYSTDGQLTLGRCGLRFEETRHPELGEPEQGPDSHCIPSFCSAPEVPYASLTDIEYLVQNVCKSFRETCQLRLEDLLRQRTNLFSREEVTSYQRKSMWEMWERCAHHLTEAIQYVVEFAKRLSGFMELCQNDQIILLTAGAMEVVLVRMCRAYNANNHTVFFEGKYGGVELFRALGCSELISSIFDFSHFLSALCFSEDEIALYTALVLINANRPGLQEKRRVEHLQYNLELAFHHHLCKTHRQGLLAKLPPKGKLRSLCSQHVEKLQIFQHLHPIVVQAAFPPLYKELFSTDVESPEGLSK
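A Gal4/UAS one-hybrid system in insect cells: metallothionein-promoter Gal4–ROR gamma fusion plus Photinus luciferase reporter. Copper sulfate 700 uM final, 20 hr ambient incubation, luminescent detection after 10 min with reagent.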
Starred values were filed as active, the others as inactive; ? = inconclusive; nt = no result given; [ ] = another dose, or the depositor's remark. Most compounds without a hit are left out; they make up all but 6.4% or so of the library. Calls follow the shape of the dose curve; as a rule, active = well fitted curve in the direction sought with a large enough effect; inconclusive = small, poorly fitted or top-dose-only effect, or another doubt; inactive = no such curve, though single readings can be large; an effect the other way counts as inactive or inconclusive. % is scaled to controls: 0 for no effect and ±100 for the full control effect; potency is read from the fitted curve at half-maximal effect.

SMILES | KinaseGlo FLuc | Gal4-VP16 FLuc | RORg inh
COc1ccc(/C=C(/NC(=O)/C=C/c2ccccc2)C(=O)N2CCOCC2)cc1 | -1% | 0% | 23%
CC(C)CC1NC(=O)N(Cc2cc(=O)n3ccsc3n2)C1=O (centres undefined) | 2% | 2% | 1%
CNC(=O)c1oc(-c2ccccc2)nc1C | -4% | -3%[10 µM] | -13%
CCn1ccc(-c2ccccc2)c(C#N)c1=O | 2% | -10% | 3%
Fc1ccc(-c2cc(-c3nnc4n3CCCCC4)c3ccccc3n2)cc1 | 1% | 11µM* | ?
COc1ccc(CNc2nnnn2C)c(OC)c1 | nt | 2% | -44%
Cn1c(C(C#N)C(=O)c2ccco2)nc2ccccc21 (centres undefined) | -5% | 6.3µM* | ?
CCc1ccc(NC(=S)N(Cc2ccc(Cl)cc2)Cc2ccc(C(=O)O)cc2)cc1 | 1% | -10% | 31%
O=C(Nc1ccc(F)cc1)C1(S(=O)(=O)c2ccc(Cl)cc2)CC1 | nt | -1% | -1%
COc1cc(C)nc(-n2nc(C)cc2OC)n1 | 0% | ? | 3.2µM*
O=[N+]([O-])c1ccc(NC(=S)NCCc2ccc(F)cc2)cc1 | -1% | ? | ?
COc1ccc(OC)c(C(=O)NC(CC(N)=O)c2ccc(NCCN3CCCCC3)c([N+](=O)[O-])c2)c1 (centres undefined) | nt | 4% | 5%
O=C(CCCCl)NC(=S)Nc1ccc(CN2CCOCC2)cc1 | nt | 3% | -22%
COc1cc(C(=O)NC2CCCc3ccccc32)ccc1OCC(=O)Nc1ccc(F)cc1 (centres undefined) | 1% | ? | 6%
Cc1ccccc1C(=O)NC(=S)Nc1ccc(S(=O)(=O)N2CCOCC2)cc1 | 3% | 18µM* | 20µM*
C[C@H]1CCC2[C@](C)(CO)[C@@H](O)CC[C@]2(C)[C@@]12CCC(CO)(CCO)O2 (some centres undefined) | nt | -22% | 33%
C[C@@H](C[N+](C)(C)C)OC(N)=O | -1%[17.1 µM] | -7%[17 µM] | 36%[16.9 µM]
CCOC(=O)C(Cc1ccccc1)NC(=O)CCc1nnc2ccc(N3CCCC3)nn12 (centres undefined) | nt | 4% | -10%
COc1ccc(OC)c(/C=N/NC(=O)c2csc3ccccc23)c1 | 1% | 0% | 13µM*
CCc1ccccc1N(CC(=O)NC(C)(C)CC)C(=O)CCC(=O)Nc1nccs1 | nt | 4% | ?
CCOC(=O)c1c(C)oc2c1c(C(c1cccnc1)N1CCCCC1)c(O)c1ccccc12 (centres undefined) | -3% | -13% | ?
CC(C)Cc1cc(CN2CCC(CO)(Cc3cccc(C(F)(F)F)c3)CC2)[nH]n1 | -3% | ? | 4.5µM*
CCCn1c(=S)[nH]c2cc(C(=O)N3CCN(C(=O)OCC)CC3)ccc2c1=O | nt | 0% | -44%
Cc1ccc(-n2c(-c3ccncc3)n[nH]c2=S)cc1 | 3% | -7% | 11µM*
CCOc1ccc(NC(=S)NCc2ccco2)cc1 | -4% | ? | 14µM*
SMILES | KinaseGlo FLuc | Gal4-VP16 FLuc | RORg inh
Cc1cc(-c2nnc(SCCC(=O)Nc3ccccc3)o2)no1 | nt | ? | 14µM*
Cc1ccc2oc(Nc3nc(C)c(C)c(C)n3)nc2c1 | nt | 6% | ?
Cc1ccc(CN2C(=O)CSC2c2ccc(F)cc2)cc1 (centres undefined) | nt | -14% | -5%
Cc1cc(C)c(NC(=S)N(CCN(C)C)Cc2cccs2)c(C)c1 | 1% | -9%[10 µM] | 17%
Cc1cccc(CNc2ncnc3ccc(-c4cccc(NS(C)(=O)=O)c4)cc23)c1 | -7% | ? | 17%
CC(=O)Oc1cccc(C)c1 | 1%[39.9 µM] | -7% | -1%
COc1ccc(/C(C)=N/NC(=O)CNC(=O)/C=C\c2ccco2)cc1 | 2% | -12% | 12%
O=C(NC(=S)Nc1ccc(N2CCCC2)cc1)c1ccccc1[N+](=O)[O-] | 3% | 5µM* | 4µM*
CC1(C(=O)NC(=S)N(CCC#N)Cc2cccnc2)CC1(Cl)Cl (centres undefined) | -2% | ? | 1.4µM*
C=CCn1c(-c2ccccc2[N+](=O)[O-])n[nH]c1=S | -3% | ? | 3.2µM*
Cc1occc1C(=O)N(C)Cc1nc(-c2ccc(Cl)cc2)no1 | nt | 1% | 15%
O=C(N/N=C/c1c[nH]c2ccc(Br)cc12)c1ccncc1 | -1% | ? | 13µM*
CN(C)CC[C@@H](C(=O)C(C)(C)C)c1ccccn1 | 1%[7.66 µM] | nt | nt
COc1ccccc1CN1CCCC2(CCN(C(=O)c3ccncc3)CC2)C1 | -3% | 5% | -19%
COc1ccc2nc(N=NC3=C(O)CC(C)(C)CC3=O)sc2c1 | -7% | ? | 11µM*
O=C1C2C3C=CC(CNS(=O)(=O)c4ccccc4)(O3)C2C(=O)N1c1ccc(Cl)cc1 (centres undefined) | 0% | ? | -106%
Cn1cccc1-c1cc(C(=O)N/N=C/c2ccccc2Cl)[nH]n1 | nt | ? | 19%
C=CCc1c(C)nc(C)nc1N/N=C/c1ccccc1O | 2% | 5µM* | ?
CC(C)(C)OC(=O)N1CCC[C@H]1C(O)(c1ccccc1)c1ccccc1 | -1% | 5% | -18%
